# Results taken from PubChem BioAssay (NCI).
# Compounds without any hit were thinned out: in the full panel of roughly 83,000, 20% have a hit.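 Cell lines were cultured in 96-well plates, exposed to a single compound concentration, and assessed for percent growth 48 hours later.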 Activity calls are given as the source filed them. How the source made its calls: active means growth percent below 10; inactive means the rest.
# Tested on: MDA-MB-468 breast
# Assay: NCI-60 one-dose screen, 48 h (100 = growth as untreated, 0 = no growth, -100 = all killed)
# Conditions: 10 µM unless noted
row,SMILES,growth
1,Cc1ccccc1NC(=O)/C=C/c1ccc(OCCOc2ccc3c(C)cc(=O)oc3c2)cc1,104% (inactive)
2,COc1ccc2c(c1)cn1c3ccc(O)cc3[nH]c(=O)c21,-6.77% (active)
3,COc1cccc2cc(-c3cc4ccccc4[nH]3)/c(=N/C(=S)Nc3ccccc3)oc12,79.1% (inactive)
4,COc1ccc(NC(=O)/C=C/c2ccc(Cl)c(Cl)c2)cn1,69.5% (inactive)
5,c1ccc2sc(SCCCn3ccnc3)nc2c1,61.8% (inactive)
6,C/C(=C(/c1ccc(Cl)cc1)c1ccc(OCCN)cc1)c1ccc(C)cc1,108% (inactive)
7,CCCCn1cnc2c(=O)[nH]cnc21,104% (inactive)
8,CCN(CC)CCNc1ccc(N=Nc2cnc3ccccc3c2)c2ccccc12,-64.5% (active)
9,COc1cc2ncnc(Nc3ccc(F)c(Cl)c3)c2cc1OCC(=O)N1CCN(c2ccccc2)CC1,-17.5% (active)
10,COc1cc(/C=C2\CCCC3C2=Nc2ccccc2NC3c2cc(OC)c(OC)c(OC)c2)cc(OC)c1OC (stereo not given),-6.85% (active)
11,Nc1ccc(CC(=O)O)c(N)c1,88.5% (inactive)
12,COc1ccc(-n2c(C(O)c3ccccc3)n[nH]c2=S)cc1 (stereo not given),98.6% (inactive)
13,O=C(NCc1ccc(Cl)cc1Cl)C1CCC(=O)N1c1cccs1 (stereo not given),115% (inactive)
14,CNC(=O)Nc1ccc(Nc2cc(-c3ccc(-n4cccn4)cc3)[nH]n2)c(C)c1,96.3% (inactive)
15,CC1(C)CC[C@]2(C(=O)OC(=O)[C@]34CCC(C)(C)C[C@@H]3C3=CC[C@@H]5[C@@]6(C)CCC(=O)C(C)(C)[C@@H]6CC[C@@]5(C)[C@]3(C)CC4)CC[C@]3(C)C(=CC[C@@H]4[C@@]5(C)CCC(=O)C(C)(C)[C@@H]5CC[C@]43C)[C@H]2C1,61.5% [100 µM] (inactive)
16,CNCc1cccc2c1OCCOCCOCCNS(=O)(=O)c1ccc(cc1)-c1cnc(N)c(n1)C(=O)N2,35.6% (inactive)
17,N#CC1CCc2c(c(-c3cn[nH]c3C(F)(F)F)nc3c(F)cc4[nH]ncc4c23)C1 (stereo not given),-6.53% (active)
18,CCN1C(=O)N(c2ccccc2)C2NC(=S)N(/N=C/C=C/c3ccccc3OC)C21 (stereo not given),2.35% (active)
19,Cc1ccc2c(c1)/C(=N\N=C/c1cn(C(C)C)c3ccccc13)C(=O)N2,7.43% (active)
20,O=c1c2cc(F)cc(Cl)c2sc2c(Cl)nc3ccccc3c12,99% (inactive)

row,SMILES,growth
1,O=C(OC(CO)C(=O)NC12CC3CC(CC(C3)C1)C2)c1ccc(Cl)cc1 (stereo not given),95.3% (inactive)
2,Fc1ccc(-c2nn3c(-c4cc(C(F)(F)F)cc(C(F)(F)F)c4)nnc3s2)cc1,25.5% (inactive)
3,O=C(CCc1nc2sc3c(c2c(=O)[nH]1)CCC3)NCc1cn(-c2ccccc2)nc1-c1ccccc1,83.6% (inactive)
4,COc1ccc(-c2cc(-c3cccc(NS(C)(=O)=O)c3)nc(N)c2C#N)cc1,0.11% (active)
5,C/C(O)=C(/C=N/C(=S)Nc1ccccc1)C(=O)Nc1ccccc1C,99.7% (inactive)
6,C=CCC(CCC(CC=C)C(=O)OCC)C(=O)OCC (stereo not given),108% (inactive)
7,CCOP(=O)(OCC)OC[C@]12CCC(C)(C)C=C1[C@H]1CC[C@@H]3[C@@]4(C)CC[C@H](OP(=O)(OCC)OCC)C(C)(C)[C@@H]4CC[C@@]3(C)[C@]1(C)CC2,-16.8% (active)
8,C=CCNc1nnc(C)s1,104% (inactive)
9,CCCCN1CCN(c2ccc3nc(-c4ccc5nc(-c6ccc(C(F)(F)F)cc6)[nH]c5c4)[nH]c3c2)CC1,-62.1% (active)
10,O=C(Nc1ccc(Cl)cc1F)c1cc(Cl)ccc1O,-20.2% (active)
11,COc1ccc(NC(=O)/C=C/c2ccc(NC(=O)N3CCCC3)cc2)cn1,116% (inactive)
12,O=c1[nH]c(=O)c2[nH]c(=O)[nH]c2[nH]1,85.6% (inactive)
13,C#Cc1cccc(Nc2ncnc3cc(NC(=O)CCl)ccc23)c1,-60.8% (active)
14,COc1ccc(-c2nc3sccn3c2-c2cc(-c3cc(OC)c(OC)c(OC)c3)on2)cc1,100% (inactive)
15,O=C(Cn1c(=O)sc2ccccc21)NNS(=O)(=O)c1ccccc1[N+](=O)[O-],107% (inactive)
16,COc1cc(CNC(=O)CCCC/C=C/C(C)C)ccc1OCc1cn(-c2ccc([N+](=O)[O-])cc2)nn1,77.4% (inactive)
17,CCOC(=O)[C@@H]1CSC(CC)=C(C(=O)O)N1,113% (inactive)
18,Cc1nc2cc(Nc3nc(N4CCOCC4)nc(N4CCN(C)CC4)n3)ccc2n1Cc1ccccc1,111% (inactive)
19,COc1ccc2nc(N=Nc3c(O)ccc4ccccc34)sc2c1,25.3% (inactive)
20,CSc1nn(-c2ccccc2)c2ncnc(Oc3ccccc3)c12,88.6% (inactive)
